Compound activity as filed in PubChem BioAssay.
An excerpt weighted towards active compounds, which were near 4.8% of everything screened.
DAX1 inh-1: inhibits human nuclear receptor DAX1 | P51843 | HEK293 Gal4-DAX1 luciferase reporter, luminescence | inhibition, % at 6.75 µM | hit rate 0.99% among 340,000 | AID 504766;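 active = inhibition above the mean over all tested compounds plus 3 SD, cut at about 4.2% in these data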;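 note: inhibition shows as a rise in luminescence from relieved DAX1 repression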
Target sequence (P51843 207-470 limits assumed): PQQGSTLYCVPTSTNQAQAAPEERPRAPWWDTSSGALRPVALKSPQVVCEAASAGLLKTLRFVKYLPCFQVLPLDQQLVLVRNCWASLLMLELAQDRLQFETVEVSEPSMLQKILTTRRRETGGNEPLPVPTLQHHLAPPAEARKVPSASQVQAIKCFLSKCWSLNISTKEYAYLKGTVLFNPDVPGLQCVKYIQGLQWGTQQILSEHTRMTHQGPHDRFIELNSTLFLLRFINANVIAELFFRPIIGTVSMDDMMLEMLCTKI
hgDAF-12 ag: agonists of H. glycines DAF-12 nuclear receptor; HEK293 GAL4-hgDAF12 UAS-luciferase reporter, agonist luminescence; normalized to butyrate control; activation, % at 6.8 µM; hit rate 1.8% among 370,000;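 active = activation above a cutoff set at the mean of all screened compounds plus 3 SD, cut at about 10% in these data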
hcDAF12 agonist: activators of H. contortus DAF-12 nuclear receptor. AID 652067. HEK293 hcDAF-12 lit1-tk-luc reporter, luminescence; 0% DMSO, 100% Δ7-dafachronic acid. activation, % at 6.8 µM. hit rate 1.4% among 370,000;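 active = activation above the mean of all tested compounds plus 3 SD, cut at about 5.5% in these data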
DAX1 inh-2: DAX1 (NR0B1) inhibition, primary screen; inhibition, % at 6.8 µM; hit rate 1.1% among 370,000; HEK293T StAR-luciferase reporter, SF-1/DAX-1 repression relief;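 active = inhibition above the mean over all tested compounds plus 3 SD, cut at about 3.6% in these data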;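 note: higher inhibition means more luminescence from relief of DAX-1 repression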
ssDAF-12 act: S. stercoralis DAF-12 activation, primary screen. HEK293 ssDAF-12/GRIP1 lit1-tk-luc reporter, luminescence; % of 3 µM dafachronic acid response. activation, % at 6.8 µM. hit rate 1% among 370,000. AID 652126;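 active = activation above the mean over all tested compounds plus 3 SD, cut at about 0.9% in these data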
SMARCA2 act: SMARCA2 function activation, primary screen | MG213 cells, MMTV-luciferase reporter, dexamethasone, overnight | activation, % at 9.1 µM | hit rate 1% among 370,000; in the data active = activation above about 7.8%
Hits are given with their value; – = inactive; · = not tested or not shown.

SMILES	DAX1 inh-1	hgDAF-12 ag	hcDAF12 agonist	DAX1 inh-2	ssDAF-12 act	SMARCA2 act
CC(C)CC(=O)Nc1ccc([N+](=O)[O-])cc1Cl	4.3	–	–	–	–	–
O=C(CSc1nc2ccccc2s1)NC(=O)NCc1ccco1	–	–	–	–	1.4	–
O=c1c2ccccc2c(/C=N/NS(=O)(=O)c2ccccc2)c(O)n1-c1ccccn1	–	–	–	–	1.0	–
C=CCN(C)C(C#CCCCC)c1ccccc1 (stereo not drawn)	·	–	–	·	–	·
Cc1ccnc(NC(=O)c2sc3cc(Cl)ccc3c2Cl)c1	–	–	–	–	–	–
Cc1ccnc(NC(=O)CCC(=O)c2cccs2)c1	–	–	–	4.0	–	–
CCOc1ccc(NC(=O)CN(C)C(=O)CN2C(=O)c3ccc([N+](=O)[O-])cc3C2=O)cc1OCC	–	–	–	–	–	–
O=C(Nc1ccc(N2CCOCC2)c(Cl)c1)c1ccco1	–	12	–	3.7	–	–
CCn1nc(C(=O)OCC(=O)Nc2nc(-c3ccc(OC)cc3)cs2)c2ccccc2c1=O	–	10.5	–	–	–	–
CC(C)(C)N=Cc1cc(-c2ccccc2)sc1O	–	12	–	–	–	–
O=C(/C=C/c1ccccc1[N+](=O)[O-])NCCN1C(=O)S/C(=C\c2ccc(F)cc2)C1=O	–	–	–	–	–	–
O=C(N=C1SCC(=O)N1c1ccccc1Cl)c1ccco1	–	–	–	–	–	–
CCCCCCc1ccc(-c2ncc(N)cn2)cc1	–	11	–	–	–	–
O=C(Nc1ccc(F)cc1)c1ccccc1F	–	–	6.3	–	–	–
Cn1ccc2ccc(-c3ccc4c(c3)[C@]3(CCC[C@@H](OCc5ccccc5)[C@@H]3NC(=O)CCc3ccccc3)C(=O)N4Cc3ccccc3)cc21	·	–	–	–	–	–
C[C@@H]1CN([C@@H](C)CO)C(=O)CCCn2nncc2CO[C@H]1CN(C)C(=O)Nc1ccnc(N2CCOCC2)c1	–	–	–	–	–	–
C/C(=N\NC(=O)c1nn(C)cc1Br)c1cccc(NC(=O)C(C)(C)C)c1	–	–	–	–	–	–
O=C(/C=C/c1ccc(F)cc1)NCC1(c2ccccc2)CCOCC1	–	–	–	–	–	–
CCCCn1c(N)c(N(CCOC)C(=O)COc2ccc(OCC)cc2)c(=O)[nH]c1=O	–	–	–	–	–	–
Cc1ccccc1OCC(=O)OCC(=O)NCc1ccc2c(c1)OCO2	–	–	–	–	1.2	–
CC(Sc1nc2ccccc2[nH]1)C(=O)O (stereo not drawn)	–	–	–	–	–	–
O=C(NCCCc1ccccc1)OC1CCC12CCC(c1ccccc1)CC2 (stereo not drawn)	·	–	–	–	–	–
Cc1csc(NC(=O)CSc2nnc(-c3ccccc3)o2)n1	–	–	5.7	4.3	–	–
CN1CCN(c2ccc(Cl)cc2NC(=O)/C=C/c2ccc(F)cc2)CC1	5.7	–	–	–	–	–
Cc1cc(C)cc(C(=O)NCCC(=O)N2CCC3(CC2)NCCc2[nH]cnc23)c1	–	–	–	3.9	–	–
SMILES	DAX1 inh-1	hgDAF-12 ag	hcDAF12 agonist	DAX1 inh-2	ssDAF-12 act	SMARCA2 act
Cc1ccc(C(=O)NNC(=O)c2cccc(C)c2)cc1	–	10.6	–	–	–	–
Cc1cc(Cl)ccc1OCCn1cncn1	–	–	6.0	–	–	–
COC(=O)c1ccc(OCCOc2ccc(C(=O)OC)cc2)cc1	–	–	–	–	–	–
CCOc1ccc(-c2nc(CSc3nnc(N)s3)cs2)cc1	–	12.4	–	–	–	–
Cc1ccc(C2(c3noc(CN(C)Cc4cccnc4)n3)CCCC2)cc1	4.5	–	–	–	–	–
CN1C(=O)c2ccccc2C(C(=O)O)C1c1cn(C)c2ccccc12 (stereo not drawn)	–	–	5.9	–	–	–
CC(=O)N1CCOc2ccc(S(=O)(=O)N3CCCC(C)C3)cc21 (stereo not drawn)	–	–	–	–	–	–
Cc1ccc(Oc2nc3ccccn3c(=O)c2/C=C(\C#N)C(=O)Nc2c(C)n(C)n(-c3ccccc3)c2=O)c(C)c1	–	–	–	–	–	–
O=C(NNC(=O)C1CC=CCC1)c1cccc(Br)c1 (stereo not drawn)	4.6	–	–	–	–	–
Cc1ccc(OCCOc2ccc(Cl)cc2Cl)c(Br)n1	·	12	–	·	–	·
CCOc1ccc(NC(=O)/C=C/c2ccccc2)c([N+](=O)[O-])c1	–	–	–	–	–	–
O=C(NCc1ccccc1)C1CCCN(c2cnccn2)C1 (stereo not drawn)	–	–	–	–	–	–
O=C(CC1NCCc2ccccc21)Nc1ccc(Cl)cc1 (stereo not drawn)	–	–	–	–	–	–
CCCC1CCC(C(=O)Nn2cnc3ccccc3c2=O)CC1 (stereo not drawn)	–	–	–	–	–	–
Cc1cccc(NC(=S)Nc2ccccn2)c1	5.3	–	–	–	1.0	–
COc1ccc(-c2noc(-c3ccoc3C)n2)cc1	7.5	11	–	4.0	1.7	–
C=CCN1C(=O)c2ccc(C(=O)N3CCN(S(=O)(=O)c4ccc(C(C)C)cc4)CC3)cc2C1=O	4.4	–	–	–	–	–
CCCn1c2c(c(O)c(C(=O)Nc3nc4ccccc4s3)c1=O)CCCC2	–	–	6.0	–	–	–
COc1ccc(C(=O)C(=NNc2ccccc2)c2ccc(OC)cc2)cc1	–	–	–	–	–	–
CCCC(=O)Nc1c(C(=O)OCC)[nH]c2ccccc12	–	–	–	–	–	–
Cc1ccc(S(=O)(=O)N2CCC(C(=O)N3CCN(c4ccccn4)CC3)CC2)cc1	–	–	–	–	–	–
O=C(c1ccc(Oc2ccccc2)cc1)c1nc2c(n1O)CCCC2	–	–	–	–	1.2	–
COc1ccc(C(=O)C(=NN)c2ccccc2)cc1	–	12.3	–	–	–	–
CC(=O)c1ccc(Nc2cnn(C34CC5CC(CC(CC(=O)O)(C5)C3)C4)c(=O)c2Cl)cc1	5.4	–	–	–	–	–
CCc1ccccc1NC(=O)[C@@H]1CCC(=O)N1C1OC(=O)c2ccccc21 (stereo partly drawn)	–	–	–	–	–	–
COc1cc(C(=O)C(=O)N2CCN(c3ccccc3)CC2)cc(OC)c1OC	·	–	–	–	–	–
O=C1Nc2ccc(F)cc2C12Nc1ccccc1-c1nnc(SCc3ccccc3)nc1O2 (stereo not drawn)	–	–	5.6	–	–	–
COc1cc(NC(=O)CC(C)C)ccc1NC(=O)c1ccco1	4.4	–	–	–	–	–
